Measured values taken from PubChem BioAssay (NCATS).
Records with an inconclusive call do not appear. Calls of active or inactive are those of the source. Unless noted, calls follow the shape of the dose curve; as a rule, active = well fitted curve in the direction sought with a large enough effect; inconclusive = small, poorly fitted or top-dose-only effect, or another doubt; inactive = no such curve, though single readings can be large; an effect the other way counts as inactive or inconclusive.

Assays:
[1] = Validation of Assay for Modulators of Lamin A Splicing (AID 1459; active = well fitted curve in the direction sought with a large enough effect in the signal ratio; the % refers to the signal ratio;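 also: cells exposed to compound for two days before reading; ratio rise marks activators and ratio drop marks inhibitors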)
Outline: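 HeLa S3 lamin A-EGFP/DsRed2 stable clone, 600 cells/well, Opti-MEM 2% FBS; compounds by pin tool; 48 hrs, 37 °C/5% CO2; Acumen 488 nm scan, objects 10-100 um; GFP/RFP intensity ratio.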

[2] = target: DNA repair nuclease/redox regulator APEX1 (Homo sapiens) (UniProt P27695); experiment: qHTS Validation Assay for Inhibitors of the Human Apurinic/apyrimidinic Endonuclease 1 (APE1) (AID 1705; also: potency is read from the fitted curve at half-maximal effect)
DNA repair nuclease/redox regulator APEX1 (Homo sapiens), sequence (P27695 whole entry, looked up): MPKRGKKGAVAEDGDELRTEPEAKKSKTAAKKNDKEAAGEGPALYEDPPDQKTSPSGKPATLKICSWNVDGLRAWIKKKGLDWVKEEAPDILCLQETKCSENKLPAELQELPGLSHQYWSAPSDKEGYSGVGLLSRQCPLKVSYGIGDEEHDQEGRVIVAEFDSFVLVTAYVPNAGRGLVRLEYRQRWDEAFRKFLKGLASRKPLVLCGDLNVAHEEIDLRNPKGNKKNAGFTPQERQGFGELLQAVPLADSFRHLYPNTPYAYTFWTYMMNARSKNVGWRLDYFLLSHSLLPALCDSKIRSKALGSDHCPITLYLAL
Outline: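 qHTS, 1536-well. APE1 + cpd 15 min RT → 50 nM TAMRA/BHQ-2 THF-abasic dsDNA substrate → kinetic fluorescence, 3 reads/60 s; delta(read3−read1) = reaction progress. No-enzyme buffer = negative control.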

[3] = Counterscreen for APE1 Inhibitors: Fluorescent Dye Displacement Validation Assay (AID 1707)
Outline: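 Loss of Thiazole Orange fluorescence marks promiscuous DNA binders. The dye (250 nM) is mixed with 50 nM abasic-site dsDNA in pH7.5 Tris buffer containing MgCl2, then compounds are added and emission is read once.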

[4] = target: Endonuclease 4 (Escherichia coli (strain K12)) (UniProt P0A6C1); experiment: Counterscreen for APE1 Inhibitors: qHTS Validation Assay for Inhibitors of Endonuclease IV (AID 1708)
Outline: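 Measured as reaction progress, the fluorescence gain between first and third kinetic reads after adding 50 nM TAMRA/BHQ-2 THF duplex to 2 nM enzyme preincubated 15 min with compound; 2 mM MgCl2, pH 7.5.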

[5] = qHTS for differential inhibitors of proliferation of Plasmodium falciparum line 7G8 (AID 1815);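 also: parasite growth measured after three days of incubation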; also: potency is read from the fitted curve at half-maximal effect
[6] = qHTS for differential inhibitors of proliferation of Plasmodium falciparum line GB4 (AID 1816); conditions: Potency: Plasmodium falciparum GB4 proliferation inhibition;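 also: parasite growth measured after 72 h incubation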; also: potency is read from the fitted curve at half-maximal effect
[7] = qHTS for differential inhibitors of proliferation of Plasmodium falciparum line D10 (AID 1877);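 also: parasites grown with compound for 72 h before DNA staining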; also: potency is read from the fitted curve at half-maximal effect
[8] = qHTS for differential inhibitors of proliferation of Plasmodium falciparum line Dd2 (AID 1882); conditions: Potency: Plasmodium falciparum Dd2 proliferation inhibition; also: nearly all actives have a fitted effect of over 65% in size; also: potency is read from the fitted curve at half-maximal effect
Outline: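 RBC culture, 0.3% parasitemia / 2.5% Hct final; cpd added by pin tool in DMSO; 72 h, 37 C, 5% CO2; lysis buffer + SYBR Green I, o/n RT dark; FI 485/535; norm. to artemisinin 0.29 uM and DMSO.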

[9] = qHTS for differential inhibitors of proliferation of Plasmodium falciparum line W2 (AID 1883); conditions: Potency: Plasmodium falciparum W2 proliferation inhibition;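 also: parasites grown with compound for 72 h before lysis and staining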; also: potency is read from the fitted curve at half-maximal effect
[10] = qHTS for differential inhibitors of proliferation of Plasmodium falciparum line HB3 (AID 1886); conditions: Potency: Plasmodium falciparum HB3 proliferation inhibition;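 also: parasites grown with compound for 72 h before SYBR Green readout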; also: potency is read from the fitted curve at half-maximal effect
[11] = target: Ferritin light chain (Equus caballus) (UniProt P02791); experiment: qHTS Validation Assay for Identification of Novel General Anesthetics (AID 2323); also: series mostly up to about 77 µM
Ferritin light chain (Equus caballus), sequence (P02791 2-175 limits assumed): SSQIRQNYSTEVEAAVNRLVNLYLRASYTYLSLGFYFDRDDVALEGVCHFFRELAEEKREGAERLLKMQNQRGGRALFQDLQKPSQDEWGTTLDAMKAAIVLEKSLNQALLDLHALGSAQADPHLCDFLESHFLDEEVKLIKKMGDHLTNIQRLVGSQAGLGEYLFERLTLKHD
Outline: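 Fluorescence at 535 nm (excitation 380 nm) reported loss of 1-AMA binding to horse-spleen apoferritin (10 uM) in PBS with 50% saturated 1-aminoanthracene, after 10 min room-temperature incubation with compound; values from Hill fits of normalized response.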

[12] = target: ATP-dependent DNA helicase Q1 (Homo sapiens) (UniProt P46063); experiment: qHTS Validation Assay for Inhibitors of RecQ-Like Dna Helicase 1 (RECQ1) (AID 2353)
ATP-dependent DNA helicase Q1 (Homo sapiens), sequence (P46063 whole entry, looked up): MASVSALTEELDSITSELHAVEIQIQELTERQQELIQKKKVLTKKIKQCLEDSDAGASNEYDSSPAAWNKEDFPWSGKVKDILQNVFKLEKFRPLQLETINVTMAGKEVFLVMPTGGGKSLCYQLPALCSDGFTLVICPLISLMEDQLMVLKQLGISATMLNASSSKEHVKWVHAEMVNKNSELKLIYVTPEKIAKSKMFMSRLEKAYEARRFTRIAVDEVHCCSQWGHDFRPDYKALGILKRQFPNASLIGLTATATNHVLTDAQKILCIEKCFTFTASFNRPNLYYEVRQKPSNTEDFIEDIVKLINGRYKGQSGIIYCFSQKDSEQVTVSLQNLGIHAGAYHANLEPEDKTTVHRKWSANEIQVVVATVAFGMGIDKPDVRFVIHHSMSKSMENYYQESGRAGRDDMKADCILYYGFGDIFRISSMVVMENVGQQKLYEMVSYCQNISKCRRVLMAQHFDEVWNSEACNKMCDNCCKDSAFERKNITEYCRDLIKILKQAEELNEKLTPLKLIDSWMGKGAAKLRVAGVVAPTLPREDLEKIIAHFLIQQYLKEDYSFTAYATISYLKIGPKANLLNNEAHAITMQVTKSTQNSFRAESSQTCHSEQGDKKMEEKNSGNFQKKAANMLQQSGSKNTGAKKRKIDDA
Outline: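 RECQ1T1 50 nM; forked duplex (20 bp + 30-nt ss tails) 200 nM, ATP 2 mM final; pH 8.0, 2 mM MgCl2, 2.5 ug/ml poly(dI-dC); 15 min compound preincubation; discontinuous kinetic read over 2 h at RT.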

[13] = target: alpha-glucosidase (Oryza sativa, rice) (UniProt Q653V4); experiment: Counterscreen for Glucocerebrosidase Inhibitors: qHTS Assay for Rice alpha-Glucosidase at pH 5.0 (AID 997)
Outline: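 Endpoint fluorogenic assay at pH 5.0: compounds (0.7 nM to 77 uM) titrated against 4 nM rice enzyme and 400 uM 4-MU-alpha-glucoside for 20 min at room temperature; NaOH/glycine stop, read ex 365/em 440 nm, Hill-fitted AC50.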

[14] = qHTS Assay for Modulators of Human Peripheral Myelin Protein 22 (PMP22) Expression/Activity (AID 1967; active = well fitted curve in the direction sought with a large enough effect in the signal ratio; the % refers to the signal ratio)
Outline: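 Luminescence ratio of Pmp22 promoter-driven green luciferase to EF-alpha-driven red luciferase, in engineered mouse MSC80 Schwann cells, served as read-out. Compounds were incubated 24h; untreated cells defined 0% Activity; curves were classified by r2, magnitude and activity.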

[15] = qHTS for differential inhibitors of proliferation of Plasmodium falciparum line 3D7 (AID 1876); also: potency is read from the fitted curve at half-maximal effect
[16] = target: RecQ-like DNA helicase BLM (Homo sapiens) (UniProt P54132); experiment: qHTS Validation Assay for Inhibitors of Bloom's syndrome helicase (BLM) (AID 2364); also: potency is read from the fitted curve at half-maximal effect
RecQ-like DNA helicase BLM (Homo sapiens), sequence (P54132 whole entry, looked up): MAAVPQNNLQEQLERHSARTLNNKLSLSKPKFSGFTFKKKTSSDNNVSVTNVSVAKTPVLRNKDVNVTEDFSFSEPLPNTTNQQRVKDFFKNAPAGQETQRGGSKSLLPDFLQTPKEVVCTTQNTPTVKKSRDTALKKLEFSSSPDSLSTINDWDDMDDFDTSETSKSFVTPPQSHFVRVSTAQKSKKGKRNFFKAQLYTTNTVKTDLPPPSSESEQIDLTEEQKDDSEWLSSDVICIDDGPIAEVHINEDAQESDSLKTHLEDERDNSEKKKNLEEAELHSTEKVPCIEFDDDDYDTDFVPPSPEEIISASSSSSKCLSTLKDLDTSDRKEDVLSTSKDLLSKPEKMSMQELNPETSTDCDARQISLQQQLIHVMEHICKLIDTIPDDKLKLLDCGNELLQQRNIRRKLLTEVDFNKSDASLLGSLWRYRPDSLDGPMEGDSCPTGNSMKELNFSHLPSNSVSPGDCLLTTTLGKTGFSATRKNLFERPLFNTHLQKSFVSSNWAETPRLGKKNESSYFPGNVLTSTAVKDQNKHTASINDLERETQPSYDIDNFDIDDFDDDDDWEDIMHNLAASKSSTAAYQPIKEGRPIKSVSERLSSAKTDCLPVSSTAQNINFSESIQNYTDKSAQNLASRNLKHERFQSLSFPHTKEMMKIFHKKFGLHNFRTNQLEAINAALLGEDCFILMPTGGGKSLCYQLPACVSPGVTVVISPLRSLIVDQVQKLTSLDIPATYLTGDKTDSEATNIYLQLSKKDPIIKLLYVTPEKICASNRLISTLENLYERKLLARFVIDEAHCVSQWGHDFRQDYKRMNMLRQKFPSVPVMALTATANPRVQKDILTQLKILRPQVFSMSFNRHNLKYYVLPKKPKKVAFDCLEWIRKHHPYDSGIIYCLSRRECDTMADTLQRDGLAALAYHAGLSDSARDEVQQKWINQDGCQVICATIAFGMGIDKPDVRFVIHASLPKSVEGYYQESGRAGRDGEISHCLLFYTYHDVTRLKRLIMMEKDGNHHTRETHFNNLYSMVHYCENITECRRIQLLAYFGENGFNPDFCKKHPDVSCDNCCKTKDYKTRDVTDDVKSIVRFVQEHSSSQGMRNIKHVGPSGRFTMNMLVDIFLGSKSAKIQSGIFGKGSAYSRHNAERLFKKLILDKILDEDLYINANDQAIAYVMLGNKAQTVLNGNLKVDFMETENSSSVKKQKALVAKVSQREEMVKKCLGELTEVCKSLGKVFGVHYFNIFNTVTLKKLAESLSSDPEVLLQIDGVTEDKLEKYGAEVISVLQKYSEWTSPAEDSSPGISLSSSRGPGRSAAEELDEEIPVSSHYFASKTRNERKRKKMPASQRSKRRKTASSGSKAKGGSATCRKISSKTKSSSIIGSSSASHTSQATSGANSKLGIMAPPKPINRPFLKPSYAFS
Outline: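 BLM 50 nM in 25 mM Tris-HCl pH 8.0, 5 mM NaCl, 2 mM MgCl2, 1 mM DTT, 0.01% Tween-20, 2.5 ug/ml poly(dI-dC); 15 min cpd preinc, RT. Start: 200 nM forked DNA + 2 mM ATP (final). TAMRA read, 2 reads 2 h apart.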

Measured: Potency

O=c1cc(O)cc(/C=C/c2ccc(O)c(O)c2)o1
active: [2] 0.794 µM | [5] 8.91 µM | [6] 12.6 µM | [7] 11.2 µM | [9] 11.2 µM | [10] 11.2 µM
inactive: [1] | [3] | [4] | [8] | [11] | [12]

CC[C@H](NC(=O)c1c(C)c(-c2ccccc2)nc2ccccc12)c1ccccc1
inactive: [13] | [1] | [2] | [3] | [4]
active: [5] 7.08 µM | [6] 11.2 µM | [9] 8.91 µM | [10] 12.6 µM

Nc1ccc(CCNc2ncnc3c2ncn3C2OC(CO)C(O)C2O)cc1 (configuration not stated)
inactive: [1] | [2] | [3] | [4] | [10] | [14] | [11] | [12]

COC1(C2=NCCN2)COc2ccccc2O1 (configuration not stated)
inactive: [1] | [2] | [3] | [4] | [5] | [15] | [7] | [8] | [10] | [14] | [11] | [12]

O=C(O)c1cc(=O)cc(C(=O)O)[nH]1
inactive: [13] | [1] | [2] | [3] | [4] | [5] | [6] | [15] | [7] | [8] | [9] | [10] | [14] | [11] | [12]

C=CCN1CCc2c(cc(O)c(O)c2Cl)C(c2ccccc2)C1 (configuration not stated)
active: [5] 5.01 µM | [6] 5.01 µM | [15] 7.94 µM | [7] 12.6 µM | [8] 10 µM | [9] 3.55 µM | [10] 7.08 µM
inactive: [1] | [2] | [3] | [4] | [12]

O=C(O)C1=CCCN(CCON=C(c2ccccc2)c2ccccc2)C1
active: [9] 5.62 µM
inactive: [13] | [1] | [2] | [3] | [4] | [5] | [15] | [7] | [8] | [10] | [11] | [12]

Nn1nnc2ccccc21
active: [5] 12.6 µM | [7] 12.6 µM | [9] 17.8 µM
inactive: [13] | [1] | [2] | [3] | [4] | [8] | [14] | [11] | [16]

c1ccc2nc(C3=NCCN3)ccc2c1
inactive: [13] | [1] | [2] | [3] | [4] | [5] | [15] | [7] | [10] | [12] | [16]

O=[N+]([O-])c1cccc2c(Br)[nH]nc12
inactive: [13] | [1] | [2] | [3] | [4] | [5] | [15] | [7] | [8] | [9] | [10] | [14] | [11] | [12]

COc1cc(C(O)C(=O)O)ccc1O (configuration not stated)
inactive: [1] | [2] | [3] | [4] | [5] | [6] | [15] | [7] | [9] | [10] | [14] | [11] | [12]

Cc1cccc(C2CN(C)CCc3c2cc(O)c(O)c3Cl)c1 (configuration not stated)
inactive: [1] | [2] | [3] | [4] | [12] | [16]
active: [5] 7.94 µM | [6] 8.91 µM | [15] 8.91 µM | [7] 11.2 µM | [9] 7.08 µM | [10] 12.6 µM

Cc1cc2c(cc1Cl)N(C(=O)Nc1ccnc3ccccc13)CC2
inactive: [13] | [1] | [2] | [3] | [4] | [5] | [6] | [15] | [7] | [8] | [10] | [11] | [12]

CC(C)C[C@H](NC(=O)[C@H](O)[C@H](N)Cc1ccccc1)C(=O)O
inactive: [1] | [2] | [3] | [4] | [5] | [6] | [15] | [7] | [8] | [9] | [10] | [12]

O=c1[nH]c2cc(Cl)ccc2c(O)c1-c1ccc(Oc2ccccc2)cc1
inactive: [13] | [1] | [2] | [3] | [4] | [5] | [15] | [7] | [8] | [10] | [14] | [11] | [12]

C=CC[C@H](N)C(=O)O
inactive: [13] | [1] | [2] | [3] | [4] | [5] | [6] | [15] | [7] | [8] | [9] | [10] | [11] | [12] | [16]

C[C@H](O)C(=O)C1=Nc2c(nc(N)[nH]c2=O)NC1
inactive: [13] | [1] | [2] | [3] | [4] | [5] | [6] | [15] | [7] | [8] | [10] | [14] | [11] | [12]

COC(=O)C1=C(C)NC(C)=C([N+](=O)[O-])C1c1ccccc1C(F)(F)F (configuration not stated)
active: [9] 12.6 µM
inactive: [1] | [2] | [3] | [4] | [7]

COC(=O)C(C)(N)Cc1ccc(O)cc1 (configuration not stated)
active: [6] 14.1 µM | [9] 12.6 µM
inactive: [1] | [2] | [3] | [4] | [8] | [14] | [11] | [12] | [16]

[Li+]
inactive: [13] | [1] | [2] | [3] | [4] | [5] | [6] | [15] | [7] | [8] | [9] | [10] | [14] | [11] | [16]

CC1CCN=C(N)S1 (configuration not stated)
inactive: [1] | [2] | [3] | [4] | [5] | [7] | [8] | [10] | [11] | [12]
active: [9] 11.2 µM

CC(N)(C(=O)O)c1ccc(C(=O)O)cc1 (configuration not stated)
inactive: [1] | [2] | [3] | [5] | [6] | [15] | [7] | [8] | [9] | [10] | [14] | [11] | [12]

Nc1ccc(-c2ccc3ccccc3n2)cc1
inactive: [13] | [1] | [2] | [3] | [7] | [8] | [11] | [12]

N[C@H]1CONC1=O
inactive: [1] | [2] | [3] | [5] | [6] | [15] | [7] | [9] | [10] | [11] | [12]

CCCN(CCc1ccccc1)C1CCc2c(O)cccc2C1 (configuration not stated)
inactive: [1] | [2] | [3] | [12] | [16]
active: [5] 1.12 µM | [6] 0.891 µM | [15] 3.16 µM | [7] 5.01 µM | [8] 2 µM | [9] 1 µM | [10] 2.51 µM

Cn1c(=O)c2[nH]c(-c3ccc(S(=O)(=O)O)cc3)nc2n(C)c1=O
inactive: [13] | [1] | [2] | [4] | [14] | [12] | [16]

CCCCCCCCCCC/C=C\C(C)(C)/C=C\CCCC(=O)O
inactive: [13] | [1] | [3] | [6] | [15] | [7] | [8] | [10] | [14]
active: [2] 35.5 µM | [16] 25.1 µM

CCCCCC[C@@H]([C@@H](C)O)n1cnc2c(N)ncnc21
inactive: [1] | [3] | [5] | [6] | [7] | [8] | [10] | [14] | [11] | [12]

C#CC(N)CCC(=O)O (configuration not stated)
inactive: [1] | [2] | [3] | [5] | [6] | [15] | [7] | [8] | [10] | [14] | [11] | [16]
